Assay [1] is described as follows: qHTS of pediatric cancer cell lines to identify multiple opportunities for drug repurposing: Primary screen for DAOY cells (AID 1347090). Also: nearly all actives have a fitted effect of over 55% in size. Also: potency is read from the fitted curve at half-maximal effect. Summed up:
(§1)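 Viability measured as metabolically active cells via CellTiter-Glo luminescence following 48 hours of compound exposure, 11-point dilutions in confirmatory testing. 500-1,000 cells/well plated 5 hours before dosing; controls were DMSO and 2.3 µM bortezomib.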
(qHTS replaces the single test concentration by a dilution series.)

The nature of assay [2]: qHTS of pediatric cancer cell lines to identify multiple opportunities for drug repurposing: Primary screen for SK-N-MC cells (AID 1347093). Also: potency is read from the fitted curve at half-maximal effect. A digest of the protocol: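 Metabolically active cells were quantified by ATP-dependent luminescence (CellTiter-Glo, 15 min at room temperature) following 48 h treatment. Cells had been plated at 500-1,000 per well and settled for 5 h beforehand.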

Assay [3] in a line: qHTS of pediatric cancer cell lines to identify multiple opportunities for drug repurposing: Primary screen for NB-EBc1 cells (AID 1347095). Also: potency is read from the fitted curve at half-maximal effect. A digest of the protocol: (§2)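 Primary screen of approved and investigational compounds on cells in growth media at 37 degrees C, 5% CO2. MIPE set at 11-point and NPC set at 8-point dilutions; viability scored by ATP-based luminescence at 48 hours.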

Assay [4] is described as follows: qHTS of pediatric cancer cell lines to identify multiple opportunities for drug repurposing: Primary screen for U-2 OS cells (AID 1347096). Also: nearly all actives have a fitted effect of over 50% in size. A digest of the protocol:
(§3)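 Viability after 48 h compound treatment at 37C, 500-1,000 cells/well, read as ATP luminescence with CellTiter-Glo. Primary screens used 11-point (MIPE, 0.78 nM-46 µM) or 8-point (NPC, 0.59 nM-46 µM) final concentrations; follow-up screens used 11-point dilutions.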

Assay [5] can be described thus: qHTS of pediatric cancer cell lines to identify multiple opportunities for drug repurposing: Primary screen for Saos-2 cells (AID 1347097). Also: nearly all actives have a fitted effect of over 40% in size. A digest of the protocol:
as §2

Assay [6] in a line: qHTS of pediatric cancer cell lines to identify multiple opportunities for drug repurposing: Primary screen for SK-N-SH cells (AID 1347098). Also: nearly all actives have a fitted effect of over 65% in size. Also: potency is read from the fitted curve at half-maximal effect. A digest of the protocol:
(§4)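 Cells (500-1,000/well) rested 5 h, then received compounds for 48 h; metabolically active cells were measured by CellTiter-Glo luminescence. Final concentrations spanned up to 46 µM (MIPE, 11-point) or 0.59 nM-46 µM (NPC, 8-point) in primary screens, 11-point in follow-ups.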

A short description of assay [7]: qHTS of pediatric cancer cell lines to identify multiple opportunities for drug repurposing: Primary screen for NB1643 cells (AID 1347099). Also: nearly all actives have a fitted effect of over 50% in size. Also: potency is read from the fitted curve at half-maximal effect. Summed up:
as §2

A short description of assay [8]: qHTS of pediatric cancer cell lines to identify multiple opportunities for drug repurposing: Primary screen for LAN-5 cells (AID 1347100). Also: potency is read from the fitted curve at half-maximal effect. A digest of the protocol: as §3
Assay [9] in a line: qHTS of pediatric cancer cell lines to identify multiple opportunities for drug repurposing: Primary screen for RD cells (AID 1347104). Also: nearly all actives have a fitted effect of over 55% in size. Also: potency is read from the fitted curve at half-maximal effect. A digest of the protocol: as §2
A short description of assay [10]: qHTS of pediatric cancer cell lines to identify multiple opportunities for drug repurposing: Primary screen for control Hh wild type fibroblast cells (AID 1347106).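 Also: series mostly up to about 46 µM; a drop in luminescence marks cytotoxicity and a rise apparent proliferation; nearly all actives have a fitted effect of over 55% in size.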 A digest of the protocol:
as §3

Assay [11] is described as follows: qHTS of pediatric cancer cell lines to identify multiple opportunities for drug repurposing: Primary screen for SJ-GBM2 cells (AID 1347091). Also: potency is read from the fitted curve at half-maximal effect. Summed up: as §1
A short description of assay [12]: qHTS of pediatric cancer cell lines to identify multiple opportunities for drug repurposing: Primary screen for A673 cells (AID 1347092). Also: nearly all actives have a fitted effect of over 45% in size. Also: potency is read from the fitted curve at half-maximal effect. Summed up: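 A673 cells (500-1,000 cells/well in growth media) were pre-incubated 5 h at 37 degrees C, then exposed to compounds for 48 h. Viability was read as CellTiter-Glo luminescence; concentration-response curves came directly from the primary screen.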

Assay [13] can be described thus: qHTS of pediatric cancer cell lines to identify multiple opportunities for drug repurposing: Primary screen for BT-12 cells (AID 1347101). Also: nearly all actives have a fitted effect of over 25% in size. A digest of the protocol: as §4
A short description of assay [14]: qHTS of pediatric cancer cell lines to identify multiple opportunities for drug repurposing: Primary screen for Rh18 cells (AID 1347102). Also: nearly all actives have a fitted effect of over 65% in size. A digest of the protocol:
as §3

The nature of assay [15]: qHTS of pediatric cancer cell lines to identify multiple opportunities for drug repurposing: Primary screen for MG 63 (6-TG R) cells (AID 1347105). Also: nearly all actives have a fitted effect of over 50% in size. Also: potency is read from the fitted curve at half-maximal effect. Summed up:
as §2

Assay [16] can be described thus: qHTS of pediatric cancer cell lines to identify multiple opportunities for drug repurposing: Primary screen for Rh30 cells (AID 1347107). Also: series mostly up to about 46 µM; nearly all actives have a fitted effect of over 75% in size. Summed up: as §3
A short description of assay [17]: qHTS of pediatric cancer cell lines to identify multiple opportunities for drug repurposing: Primary screen for Rh41 cells (AID 1347108). Also: nearly all actives have a fitted effect of over 70% in size. Also: potency is read from the fitted curve at half-maximal effect. Summed up:
as §2

Assay [18] in a line: qHTS of pediatric cancer cell lines to identify multiple opportunities for drug repurposing: Primary screen for BT-37 cells (AID 1347094). Also: series mostly up to about 57 µM. A digest of the protocol:
as §2

Assay [19] can be described thus: qHTS of pediatric cancer cell lines to identify multiple opportunities for drug repurposing: Primary screen for OHS-50 cells (AID 1347103). Also: nearly all actives have a fitted effect of over 40% in size. Also: potency is read from the fitted curve at half-maximal effect. A digest of the protocol:
as §4

The nature of assay [20]: qHTS of pediatric cancer cell lines to identify multiple opportunities for drug repurposing: Confirmatory screen for NB1643 cells (AID 1347109). Also: nearly all actives have a fitted effect of over 45% in size. Summed up: as §3

Our source for the Potency values is PubChem BioAssay (NCATS).

Inconclusive results are not listed. Activity calls are given as the source filed them. Calls follow the shape of the dose curve; as a rule, active = well fitted curve in the direction sought with a large enough effect; inconclusive = small, poorly fitted or top-dose-only effect, or another doubt; inactive = no such curve, though single readings can be large; an effect the other way counts as inactive or inconclusive.

As to `CC(C)(N)C(=O)N[C@H](COCc1ccccc1)C(=O)N1CCC2(CC1)CN(S(C)(=O)=O)c1ccccc12`, the Potency entry in assay [1], in [3], in assay [4], in [5], in assay [8] and in assay [10] was “inactive” each time. Also, the Potency in assay [2] is 23.5 µM (active); in [6] it was 30.4 µM (active); in [7] it was 23.5 µM (active); in assay [9] it was 26.4 µM (active).
With `C[C@H](NC(=O)Cc1cc(F)cc(F)c1)C(=O)N[C@@H]1C(=O)N(C)c2ccccc2-c2ccccc21`, the Potency in [1] was 11.8 µM (active); in assay [12], 7.43 µM (active); in assay [6], 12.1 µM (active); in assay [7], 6.62 µM (active); in [9] it was 16.6 µM (active); in [15], 11.8 µM (active). For the same compound, the Potency in [17] is 14.8 µM (active). In addition, the Potency result in [11], in [3], in assay [4], in assay [8], in assay [13] and in assay [14] was “inactive” throughout. The Potency result in [10] and in assay [16] was “inactive” throughout.
For the compound `CCC(C)N(C)C(=O)c1cc2ccccc2c(-c2ccccc2Cl)n1` (centres undefined), the Potency entry in [1], in [11], in assay [12], in assay [18], in [3] and in assay [4] was “inactive” in each case. The Potency result in [8], in [14], in assay [9], in assay [15], in assay [10] and in assay [16] was “inactive” in each case.
For `Cc1[nH]c(=O)c(C#N)cc1-c1ccncc1`, the Potency entry in assay [1], in [11], in assay [12], in [18], in [3] and in [4] was “inactive” each time. Besides, the Potency entry in assay [5], in assay [6], in assay [8], in assay [13], in [14] and in assay [19] was “inactive” throughout. Besides, the Potency entry in assay [9], in [15], in assay [16] and in [17] was “inactive” throughout.
Regarding `Cc1n[nH]c(C)c1Cc1sc2c(c1C(=O)N1C[C@H](O)CO1)c(=O)n(C)c(=O)n2CC(C)C`, the Potency result in assay [1], in assay [11], in assay [18], in [3], in [4] and in [6] was “inactive” throughout. The Potency result in assay [13], in assay [14], in assay [19], in assay [9], in [15] and in [10] was “inactive” in each case. For the same compound, in [16], the Potency result was “inactive”. Besides, the Potency in [7] is 1.05 µM (active).
Consider `CCOC(=O)C1=C[C@]2(CC)CCCN3CCc4c(n1c1ccccc41)[C@@H]32`, for which the Potency result in assay [1], in assay [11], in assay [18], in [3], in [4] and in [7] was “inactive” each time. Further, the Potency entry in assay [13], in assay [14], in assay [10], in assay [16] and in assay [17] was “inactive” throughout. For the same compound, the Potency in assay [19] is 24.3 µM (active).
As to `CCC(C)n1ncn(-c2ccc(N3CCN(c4ccc(OC[C@H]5CO[C@](Cn6cncn6)(c6ccc(Cl)cc6Cl)O5)cc4)CC3)cc2)c1=O` (some centres undefined), the Potency result in assay [1], in assay [12], in assay [18], in [4], in [5] and in [6] was “inactive” in each case. Further, the Potency entry in assay [7], in [14], in assay [15], in assay [10], in assay [16] and in assay [17] was “inactive” throughout. The Potency entry in [20] was “inactive”. In addition, the Potency is 1.66 µM (active) in [11] and 1.05 µM (active) in assay [3].
As for `OC[C@H](Cc1ccccc1)Nc1nc(Oc2ccc3c(c2)CCC3)nc2c1ncn2Cc1ccc(-c2ccccc2)cc1`, in [1], the Potency is 11.8 µM (active). Also, the Potency result in assay [12], in [4], in [6], in assay [8], in assay [14] and in [15] was “inactive” in each case. Besides, the Potency result in assay [16], in assay [17] and in [20] was “inactive” in each case.
Regarding `CNC(=O)c1ccc(C)c(-n2c(C)cc(OCc3ccc(F)cc3F)c(Br)c2=O)c1`, the Potency entry in [1], in [11], in assay [18], in assay [4], in [6] and in assay [9] was “inactive” throughout. The Potency entry in assay [10] was “inactive”. Besides, the Potency is 20.9 µM (active) in [8] and 24.3 µM (active) in assay [19].
As for `NC[C@H](O)c1ccc(O)c(O)c1`, the Potency result in assay [1], in assay [11], in [18], in assay [3], in assay [4] and in assay [5] was “inactive” throughout. Moreover, the Potency entry in [6], in assay [7], in assay [8], in assay [13], in [14] and in assay [19] was “inactive” in each case. The Potency entry in assay [9], in assay [15], in [10], in assay [16] and in assay [17] was “inactive” in each case.
For the compound `COc1ccc([C@@H]2CC(=O)c3c(O)cc(O[C@@H]4O[C@H](CO[C@@H]5O[C@@H](C)[C@H](O)[C@@H](O)[C@@H]5O)[C@@H](O)[C@H](O)[C@@H]4O)cc3O2)cc1O`, the Potency entry in assay [1], in assay [11], in assay [18], in assay [3], in assay [4] and in [5] was “inactive” each time. Further, the Potency result in assay [6], in assay [7], in assay [8], in [13], in [14] and in [19] was “inactive” each time. Moreover, the Potency entry in assay [9], in assay [15], in [10], in assay [16] and in assay [17] was “inactive” each time.
`Nc1nc2ccc(OC(F)(F)F)cc2s1`: the Potency result in assay [1], in assay [3], in assay [4], in assay [6], in assay [7] and in assay [14] was “inactive” in each case. Also, the Potency entry in assay [9], in assay [15], in assay [16] and in assay [17] was “inactive” in each case. Moreover, the Potency in assay [11] is 21.1 µM (active).
Consider `CCCc1nn(C)c2c(=O)[nH]c(-c3cc(S(=O)(=O)N4CCN(C)CC4)ccc3OCC)nc12`, for which the Potency entry in assay [1], in assay [11], in [12], in [18], in assay [3] and in assay [4] was “inactive” throughout. For the same compound, the Potency result in assay [5], in assay [6], in assay [8], in assay [14], in [15] and in assay [10] was “inactive” throughout. Further, the Potency result in assay [16] was “inactive”.
As to `COc1ccc(CC2=NN3C([C@@H](CCc4ccccc4)[C@@H](C)O)=NC(C)C3C(=O)N2)cc1OC` (some centres undefined), the Potency entry in assay [1], in [11], in [12], in assay [18], in assay [3] and in assay [4] was “inactive” throughout. Further, the Potency result in assay [5], in assay [8], in assay [13], in assay [14], in [9] and in assay [15] was “inactive” throughout. Besides, in [10], the Potency entry was “inactive”.
For the compound `Cc1cccc(-c2nn(C(=S)Nc3ccccc3)cc2-c2ccnc3ccccc23)n1`, the Potency result in [1], in assay [12], in assay [2], in [18], in assay [3] and in [4] was “inactive” in each case. Further, the Potency entry in assay [6], in assay [7], in assay [8], in [14], in assay [9] and in assay [15] was “inactive” throughout. Also, the Potency result in [10], in [16] and in assay [17] was “inactive” each time.
Take `OCCn1cc(-c2cnc3nnn(Cc4ccc5ncccc5c4)c3n2)cn1`: the Potency entry in assay [1], in [12], in assay [3], in [4], in assay [5] and in [6] was “inactive” each time. The Potency entry in [7], in [8], in assay [13], in assay [14], in [9] and in [15] was “inactive” throughout. Also, the Potency entry in assay [10] and in assay [16] was “inactive” throughout. In assay [11], the Potency was 0.0059 µM (active).
